In PubChem BioAssay (NCI):
The panel holds about 83,000 compounds, 20% with a hit somewhere; the sample as a whole holds those more often.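 Step 1: grow cells in 96-well plates. Step 2: add test compound at a single concentration. Step 3: incubate 48 h. Step 4: record percent growth.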 Unmarked numbers belong to inactive results. Active and inactive are the calls of the source. The calls were made as follows: active = growth percent below 10; inactive = the rest.

Tests used:
Assay in all cases: NCI-60 one-dose screen, 48 h (100 = growth as untreated, 0 = no growth, -100 = all killed)
Conditions in all cases: 10 µM unless noted
[1] = test system: T-47D breast
[2] = test system: BT-549 breast
[3] = test system: MDA-MB-435 melanoma
[4] = test system: SW-620 colon
[5] = test system: MCF7 breast
[6] = test system: HCT-116 colon
[7] = test system: HCC-2998 colon
[8] = test system: KM12 colon
[9] = test system: MDA-MB-468 breast

Structure (SMILES) | growth [1] | growth [2] | growth [3] | growth [4] | growth [5] | growth [6] | growth [7] | growth [8] | growth [9]
COc1ccc(C(=O)c2cc(C(C)=O)c3c(C)cc(C)cn23)cc1 | 48.6% | 25.4% | 49.1% | 82.2% | 35.2% | 19.6% | 76.1% | 71.2% | 59.6%
COc1cc(CNC(=O)C[C@H](C)CCC=C(C)C)ccc1OCc1cn(-c2cccc(C(F)(F)F)c2)nn1 | 32.4% | 92.3% | 74.9% | 38.7% | 56.8% | 12.5% | 111% | 85% | 64.9%
O=C(Nc1nc2ccc([N+](=O)[O-])cc2s1)Nc1ccccc1F | -5.6% (active) | -13.8% (active) | 12.7% | 16.6% | -0.503% (active) | 3.1% (active) | 23.8% | 13.6% | -15.4% (active)
COc1cc(C2C(C(=O)OCc3ccccc3)=C(C)Nc3nc4ccccc4n32)cc(OC)c1OC (stereo not drawn) | 55.6% | 14.2% | -34.7% (active) | 31.4% | 7.08% (active) | 2.8% (active) | 27.8% | 38% | -38% (active)
O=C(CSc1nnc(-c2ccc(-c3nc4ccccc4[nH]3)cc2)o1)Nc1ccc(Br)cc1 | 32.8% | 37.1% | 18.3% | -47% (active) | 9.69% (active) | 10.3% | 71.2% | 21.7% | 67.3%
COc1ccc(-c2nc3ccccc3n2CC(=O)N=Nc2c(O)[nH]c3ccc(OC)cc23)cc1 | -72.5% (active) | 20.5% | 26.3% | 48.6% | 58.1% | 1.32% (active) | 114% | 85% | 52.4%
O=C(c1cc2cc(OCCCN3CCC3)ccc2[nH]1)N1C[C@@H](CCl)c2c1cc(OCc1ccccc1)c1ccccc21 | -11.6% (active) | -48% (active) | -78.8% (active) | 0.696% (active) | -9.07% (active) | -80.6% (active) | -77.1% (active) | -5.46% (active) | -76.3% (active)
Cn1cc(-c2cc(N)n3nc(-c4c[nH]c5ccc(F)cc45)cc3n2)c2cc(Br)cnc21 | 54.5% | 92.6% | 78.8% | 17.2% | 47.1% | -26.9% (active) | 13.8% | 3.18% (active) | 20.7%
COc1ccc2nc(NC(=O)c3ccc(N(C)C)cc3)sc2c1 | 69% | 58.7% | 79.8% | 91.8% | 44.7% | 79.8% | 98.2% | 57.8% | 41.1%
CCOc1ccccc1[C@H]1C(C(=O)c2ccc(Cl)cc2)C2(N[C@@H]1c1ccccc1)C(=O)Nc1ccc(Br)cc12 (stereo partly drawn) | 13.2% | -67.7% (active) | -59.3% (active) | 15.8% | -11.9% (active) | -92.6% (active) | -22% (active) | -9.26% (active) | -21.5% (active)
N#CC1=C(c2cccs2)Nc2c(c(-c3ccccc3)nn2-c2ccccc2)C12C(=O)Nc1ccccc12 (stereo not drawn) | 17.3% | -41.8% (active) | 28.3% | 8.74% (active) | 31.4% | 5.53% (active) | 38.1% | 9.03% (active) | -9.71% (active)
c1ccc(CSc2nnc(-c3ccc4nc(-c5ccccc5)[nH]c4c3)o2)cc1 | 15.4% | 35.4% | 9.59% (active) | 10% | 1.53% (active) | 2.99% (active) | 62% | 55% | 2.91% (active)
CC(C)C[C@H](NC(=O)CNC(=O)C[C@H]1O[C@@H]2OC3(C)CC[C@H]4[C@H](C)CC[C@@H]([C@H]1C)[C@@]24O3)B(O)O | -30.8% (active) | -87% (active) | -71.1% (active) | -0.307% (active) | 20.3% | -67.2% (active) | -94.5% (active) | -24.4% (active) | -58.4% (active)
CC(=O)c1c2c(c3ccc4c5ccccc5ccc4n13)C(=O)c1ccccc1C2=O | 92.5% | 113% | 98.3% | 107% | 58% | 102% | 94.3% | 85.8% | 84.2%
COC(=O)c1c(C(=O)OC)c2c3ccccc3c3ccccc3n2c1C(=O)C(C)(C)C | 46.4% | 62.5% | 83.2% | 100% | 73% | 59% | 85.6% | 62.5% | 54.1%
CCCn1c(NC(=O)c2cccc(C(N)=O)c2)nc2cc(CN3CCCCC3)ccc21 | 86.6% | -10.8% (active) | 101% | 113% | 71.5% | 5.91% (active) | 116% | 22.8% | 82.5%
COc1ccc(/C=C/C(=O)c2ccc(S(=O)(=O)NCCNc3nc(N(C)C)nc(N4CCOCC4)n3)cc2)cc1 | 83.5% | 105% | 81.8% | 68.7% | 11.8% | -9.23% (active) | 116% | 64.8% | 76.3%
COc1ccc(C(=O)/C=C/c2ccc3c(c2)OCCO3)cc1S(N)(=O)=O | 53% | 65.4% | 87.8% | 32.3% | 23.2% | 42.9% | 99.1% | 85.8% | 80.7%
CCCn1c(NC(=O)c2cccc(C(N)=O)c2)nc2ccc(CN3CCCCC3)cc21 | 107% | -48% (active) | 93.1% | 109% | 75.6% | 6.73% (active) | 107% | 24% | 109%
FC(F)(F)c1cc2c(Cl)ncnc2n1CCN1CCCCC1 | 70.5% | -3.05% (active) | 56% | 34% | 52.1% | 8.04% (active) | -75.1% (active) | 93.9% | -10.6% (active)
COc1ccc(C2=NN(C(=O)[C@H]3[C@@H](c4ccco4)c4sc(=O)[nH]c4S[C@@H]3C)C(c3ccc4ccccc4c3)C2)cc1 (stereo partly drawn) | 9.22% (active) | 76.2% | 41.8% | 24.9% | 13.1% | 16.1% | 27.3% | 33.9% | -14.6% (active)
COc1ccc(-c2nc3ccccc3n2CC(=O)N=Nc2c(O)[nH]c3ccc(Br)cc23)cc1 | 90.9% | 53.3% | 23.3% | 83% | 43.7% | 51.9% | 108% | 71.1% | 56.1%
CN1CCN(c2ccc3c4c(cccc24)C(=O)N(c2cccc(-c4nn(-c5ccccc5)cc4-c4nc5ccccc5s4)c2)C3=O)CC1 | 109% | 97.1% | 95.1% | 93% | 5.13% (active) | 79% | 79.2% | 73.5% | 94.1%
CC1=C(C(=O)Nc2ccccc2)C(c2ccc3ccccc3c2)n2c(nc3ccccc32)N1 (stereo not drawn) | 91.8% | 92.9% | 53.9% | 9.24% (active) | 9.9% (active) | -36.4% (active) | 52.3% | 69.4% | 17.9%
N#C/C(=C1/C(=O)Nc2ccccc21)c1nnc(NC(=O)c2ccc(-n3c(=O)[nH]c4ccccc4c3=O)cc2)s1 | 6.13% (active) | 12.1% | -85.5% (active) | 65.4% | 7.69% (active) | 22.8% | 32.5% | 21.4% | 12.9%
O=C1CCC(N2C(=O)c3cccc(NCCOCCOCCOCCC(=O)NCCCC(=O)NC(c4ccc5c(c4)OCO5)c4cc(Cl)c5cccnc5c4O)c3C2=O)C(=O)C1 (stereo not drawn) | 16% | 11.3% | 47.4% | 39% | 10.9% | 28.3% | 30% | 13.4% | -33.9% (active)
CN(C)C(=O)c1cc(-c2ccc3ncnc(N4CCc5cc(F)c(Cl)cc54)c3c2)cnc1N | -59.1% (active) | -82.9% (active) | -58.5% (active) | -51.8% (active) | -59.9% (active) | -97.4% (active) | -82.2% (active) | -58.3% (active) | -80.4% (active)
